# Reference: PubChem BioAssay AID1210 (NMMLSC, 2008)
# Activity calls are given as the source filed them.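 The calls were made as follows: active = blocks over 70% of labeled estradiol binding at 10 µM, or over a set limit at 100 nM; inactive = the rest.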
# Biological target: Estrogen receptor beta (Homo sapiens) (UniProt Q92731)
# Test: displacement of fluorescent estrogen from ERbeta – cell-based, Cos7 ERbeta-GFP, flow cytometry, primary screen (AID 1210);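 also: 0% = DMSO vehicle wells and 100% = complete loss of labeled estradiol signal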
# Conditions: fluorescent estrogen binding, at 10 µM, stronger effect = higher value
# Chain of Estrogen receptor beta (Homo sapiens) (Q92731 whole entry, looked up): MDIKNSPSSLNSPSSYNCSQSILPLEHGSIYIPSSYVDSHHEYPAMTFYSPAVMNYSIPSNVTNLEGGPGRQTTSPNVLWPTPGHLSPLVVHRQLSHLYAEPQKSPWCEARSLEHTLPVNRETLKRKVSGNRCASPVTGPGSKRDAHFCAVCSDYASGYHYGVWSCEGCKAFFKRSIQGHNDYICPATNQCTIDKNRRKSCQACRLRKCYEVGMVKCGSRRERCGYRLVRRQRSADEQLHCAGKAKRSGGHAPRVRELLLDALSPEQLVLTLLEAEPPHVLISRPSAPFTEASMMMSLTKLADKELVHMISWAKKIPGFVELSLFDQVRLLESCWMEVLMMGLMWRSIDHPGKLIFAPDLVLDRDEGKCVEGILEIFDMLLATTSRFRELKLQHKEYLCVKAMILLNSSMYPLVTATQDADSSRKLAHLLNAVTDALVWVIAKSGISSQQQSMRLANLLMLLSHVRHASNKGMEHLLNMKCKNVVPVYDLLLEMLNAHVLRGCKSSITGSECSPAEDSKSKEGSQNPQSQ
row,Compound,inhibition
1,O=C1C2C3C=CC(C3)C2C(=O)N1c1cccc2cccnc12 (configuration not stated),55% (inactive)
2,O=C1/C(=C\c2ccco2)SC(=S)N1c1ccc(O)cc1,77% (active)
3,CCc1ccc2[nH]c(=O)c(CN(Cc3ccc4c(c3)OCO4)C(=O)c3ccco3)cc2c1,13% (inactive)
4,Fc1ccc2c(c1)C1C=CCC1C(c1cc3c(cc1Br)OCO3)N2 (configuration not stated),0% (inactive)
5,CC(C)C1CC(CCNCc2ccc3c(c2)OCO3)(c2ccccc2)CCO1 (configuration not stated),45% (inactive)
6,Cc1nn(-c2ccccc2)c2sc(C#N)c(N)c12,6% (inactive)
7,O=C(O)c1ccc2c(c1)C1C=CCC1C(c1cccc([N+](=O)[O-])c1)N2 (configuration not stated),33% (inactive)
8,COc1ccc(C2Nc3ccccc3C(=O)N2c2ccc(F)cc2)cc1CSc1ccccn1 (configuration not stated),6% (inactive)
9,O=C(Nc1ccc(-c2nc3ccc(NC(=O)c4cccs4)cc3[nH]2)cc1)c1cccs1,58% (inactive)
10,COc1ccc(NS(=O)(=O)c2ccc3c(c2)[C@H]2C=CC[C@H]2[C@@H](c2ccc(F)cc2)N3)cc1,20% (inactive)
11,Cc1ccc(C)c(/C(O)=C2/C(=O)C(=O)N(CCN3CCOCC3)C2c2ccco2)c1 (configuration not stated),23% (inactive)
12,CC(C)C1Nc2ccc(C(=O)O)cc2C2C=CCC21 (configuration not stated),35% (inactive)
13,O=C(Cc1coc2cc3c(cc12)CCC3)OCc1cc(=O)n2c(n1)sc1ccccc12,56% (inactive)
14,COc1cc(C(C#N)N2N=C(c3ccccc3)CC2c2ccccc2)ccc1O (configuration not stated),54% (inactive)
15,CCC(Oc1ccc2c3c(c(=O)oc2c1C)CCC3)C(=O)OC (configuration not stated),15% (inactive)
16,Nc1ccc2nc(-c3cc(Cl)c(N)c(Cl)c3)[nH]c2c1,10% (inactive)
17,N#Cc1c(NCCN)nc(NCc2ccccc2)c2c1CCN(Cc1ccccc1)C2,42% (inactive)
18,CN(C)NC(=S)Nc1ccc2nc(-c3ccccn3)c(-c3ccccn3)nc2c1,25% (inactive)
19,CC(=O)c1ccc2c(c1)C1C=CCC1C(c1ccncc1)N2 (configuration not stated),11% (inactive)
20,Cn1c(SCc2cc(=O)n3cc(Br)ccc3n2)nnc1C1COc2ccccc2O1 (configuration not stated),16% (inactive)

row,Compound,inhibition
1,CCCOc1cc(OCCC)c2c3c(c(=O)oc2c1)CCCC3,20% (inactive)
2,CC1CCCN(c2nc3c(c(=O)[nH]c(=O)n3C)n2Cc2ccccc2Cl)C1 (configuration not stated),38% (inactive)
3,COc1cc(/C=N/N2CCN(C3c4ccccc4-c4ccccc43)CC2)cc(OC)c1O,12% (inactive)
4,N=c1c(C(=O)NCc2ccc(F)cc2)cc2c(=O)n3ccccc3nc2n1Cc1cccnc1,30% (inactive)
5,O=C(Nc1sc2c(c1C(=O)O)CCC2)c1ccccc1,46% (inactive)
6,N#Cc1ccc(-c2cccnc2)nc1SCC(=O)Nc1sc2c(c1C#N)CCC2,0% (inactive)
7,CCOc1ccccc1-c1nc(-c2ccc(NC(=O)c3ccc(Br)o3)cc2)no1,37% (inactive)
8,Cc1cc(C)c2c(c1)[C@@H]1C=CC[C@@H]1[C@H](c1ccc(S(=O)(=O)N3CCOCC3)cc1)N2,35% (inactive)
9,COc1ccc(C(Nc2ccccn2)c2oc(CO)cc(=O)c2O)cc1 (configuration not stated),75% (active)
10,CC(=O)Oc1ccc(C2Nc3c(C(=O)O)ccc([N+](=O)[O-])c3C3C=CCC32)cc1 (configuration not stated),56% (inactive)
11,COc1ccc(Oc2ccc3c(c2)c2c4n3CCNC4CCC2)cc1 (configuration not stated),7% (inactive)
12,Cc1cc(C(C)CO)cc(C(C)(C)C)c1O (configuration not stated),19% (inactive)
13,O=C(O)c1cc(-c2ccco2)nc2ccccc12,14% (inactive)
14,Cc1nnc(NC(=O)Cc2cccs2)s1,4% (inactive)
15,CCN1CCN(Cc2c(O)c(Cl)cc3c(C)cc(=O)oc23)CC1,31% (inactive)
16,O=C1C2CC=C(Cl)CC2C(=O)N1CCCCCCN1C(=O)C2CC=C(Cl)CC2C1=O (configuration not stated),28% (inactive)
17,COc1ccc2[nH]c3c(c2c1)CCNC3=O,17% (inactive)
18,Cc1ccc(Cc2cncc(O)c2)cc1S(=O)(=O)O,0% (inactive)
19,Cn1c(-c2ccc(N)cc2)nc2ccccc21,24% (inactive)

# Same assay, conditions: fluorescent estrogen binding, ligand binding inhibition, at 0.1 µM, stronger effect = higher value
row,Compound,inhibition
1,O=C1C2C3C=CC(C3)C2C(=O)N1c1cccc2cccnc12 (configuration not stated),51%
2,O=C1/C(=C\c2ccco2)SC(=S)N1c1ccc(O)cc1,27%
3,CCc1ccc2[nH]c(=O)c(CN(Cc3ccc4c(c3)OCO4)C(=O)c3ccco3)cc2c1,6%
4,COc1ccc(C2Nc3ccccc3C(=O)N2c2ccc(F)cc2)cc1CSc1ccccn1 (configuration not stated),30%
5,O=C(Nc1ccc(-c2nc3ccc(NC(=O)c4cccs4)cc3[nH]2)cc1)c1cccs1,18%
6,Cc1ccc(C)c(/C(O)=C2/C(=O)C(=O)N(CCN3CCOCC3)C2c2ccco2)c1 (configuration not stated),17%
7,O=C(Cc1coc2cc3c(cc12)CCC3)OCc1cc(=O)n2c(n1)sc1ccccc12,14%
8,COc1cc(C(C#N)N2N=C(c3ccccc3)CC2c2ccccc2)ccc1O (configuration not stated),5%
9,CC1CCCN(c2nc3c(c(=O)[nH]c(=O)n3C)n2Cc2ccccc2Cl)C1 (configuration not stated),32%
10,N=c1c(C(=O)NCc2ccc(F)cc2)cc2c(=O)n3ccccc3nc2n1Cc1cccnc1,34%
11,O=C(Nc1sc2c(c1C(=O)O)CCC2)c1ccccc1,35%
12,N#Cc1ccc(-c2cccnc2)nc1SCC(=O)Nc1sc2c(c1C#N)CCC2,10%
13,Cc1cc(C)c2c(c1)[C@@H]1C=CC[C@@H]1[C@H](c1ccc(S(=O)(=O)N3CCOCC3)cc1)N2,48%
14,COc1ccc(C(Nc2ccccn2)c2oc(CO)cc(=O)c2O)cc1 (configuration not stated),40%
15,Cc1nnc(NC(=O)Cc2cccs2)s1,22%
16,CCN1CCN(Cc2c(O)c(Cl)cc3c(C)cc(=O)oc23)CC1,8%
17,O=C1C2CC=C(Cl)CC2C(=O)N1CCCCCCN1C(=O)C2CC=C(Cl)CC2C1=O (configuration not stated),36%
18,Cc1ccc(Cc2cncc(O)c2)cc1S(=O)(=O)O,13%
